# Data from PubChem BioAssay (NCI).
# The panel holds about 83,000 compounds, 20% with a hit somewhere; the sample as a whole holds those more often.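 Step 1: grow cells in 96-well plates. Step 2: add test compound at a single concentration. Step 3: incubate 48 h. Step 4: record percent growth.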 A number with no mark means an inactive call. The source made the active and inactive calls. How the source made its calls: active means growth percent below 10; inactive means the rest.
# Test system: MDA-MB-231 breast
# Experiment: NCI-60 one-dose screen, 48 h (100 = growth as untreated, 0 = no growth, -100 = all killed)
# Settings: 10 µM
row,SMILES,growth
1,CCCCCCCCCCCC(=O)NCCCN(C)C,79.1%
2,Nc1ccc(C2=CC(c3ccc(Cl)cc3)N3C=CSC3=N2)cc1 (stereo not drawn),-14.4% (active)
3,CC(=O)n1nc(C(=O)OC(C)(C)C)c2cc(F)c(F)cc21,94%
4,COC(=O)c1c(C)nc(Nc2nc3ccccc3s2)nc1-c1ccc(Cl)cc1Cl,99.1%
5,O=C(O)CCCCSCCCCC(=O)O,107%
6,COc1cc(-c2nc3ccc(C)cc3[nH]2)ccc1OCC(=O)N=Nc1c(O)[nH]c2ccccc12,-81.2% (active)
7,CC1=CSC2=NC(c3ccc(Cl)c(Cl)c3)=CC(c3ccc(Cl)cc3)N12 (stereo not drawn),-44% (active)
8,COc1ccc(Nc2ccnc(N3CCN(c4ccnc5cc(Cl)ccc45)CC3)n2)cc1,24.8%
9,Cn1cnc([N+](=O)[O-])c1/C=C1\Oc2ccc(Cl)cc2C1=O,86.7%
10,CCOC(=O)Cn1nnc(-c2ccc(OCc3ccccc3F)cc2)n1,104%
11,COc1ccc(/C(CS(=O)(=O)c2ccccc2)=N\O)cc1,113%
12,COc1ccc(S(=O)(=O)Nc2cc(/C=C\c3cc(OC)c(OC)c(OC)c3)ccc2OC)cc1,7.83% (active)
13,COc1ccc2nc(C)cc(Nc3ccc(Cl)cc3)c2c1,115%
14,COc1cc(-c2nc3ccc(C)cc3[nH]2)ccc1OCc1nnc(-c2ccc(CC(C)C)cc2)o1,88.9%
15,Cc1noc(C)c1-c1ccc2nc(NC(=O)[C@H]3CCN(C#N)C3)cn2c1,68.2%
16,COc1ccc(COC(=O)CC(C)C)cc1,106%
17,Cc1ccc(-n2nnc3c(sc4ccccc43)c2=O)cc1,40.9%
18,Nc1ccn([C@@H]2O[C@H](COP(=O)(O)O[C@@H]3C[C@H](n4cc(F)c(=O)[nH]c4=O)O[C@@H]3COP(=O)(O)O[C@@H]3C[C@H](n4cc(F)c(=O)[nH]c4=O)O[C@@H]3COP(=O)(O)O[C@@H]3C[C@H](n4cc(F)c(=O)[nH]c4=O)O[C@@H]3COP(=O)(O)O[C@@H]3C[C@H](n4cc(F)c(=O)[nH]c4=O)O[C@@H]3COP(=O)(O)O[C@@H]3C[C@H](n4cc(F)c(=O)[nH]c4=O)O[C@@H]3COP(=O)(O)O[C@@H]3C[C@H](n4cc(F)c(=O)[nH]c4=O)O[C@@H]3COP(=O)(O)O[C@@H]3C[C@H](n4cc(F)c(=O)[nH]c4=O)O[C@@H]3COP(=O)(O)O[C@@H]3C[C@H](n4cc(F)c(=O)[nH]c4=O)O[C@@H]3COP(=O)(O)O[C@@H]3C[C@H](n4cc(F)c(=O)[nH]c4=O)O[C@@H]3COP(=O)(O)O[C@@H]3C[C@H](n4cc(F)c(=O)[nH]c4=O)O[C@@H]3COP(=O)(O)OCCOCCOCCOCCOCCOCCO)[C@H](O)C2O)c(=O)n1 (stereo partly drawn),91.4%
19,COc1ccc(-c2nnc(COc3ccc(NC(=O)Nc4cccc(C(F)(F)F)c4)cc3F)o2)cc1,42.5%

row,SMILES,growth
1,Fc1ccc(Nc2ccnc(N3CCN(c4ccnc5cc(Cl)ccc45)CC3)n2)cc1,56%
2,CCOC(=O)c1cc(-c2ccccc2)nc(N)n1,97.4%
3,CC1(CO)CCCC12OCCO2 (stereo not drawn),104%
4,CCc1c(C)[nH]c(=O)c(C(N)=O)c1C#N,102%
5,CCOc1ccc2c(c1)CC[C@@H]1[C@@H]2CC[C@]2(C)[C@@H](O)[C@@H](O)C[C@@H]12,109%
6,COc1ccc(OC)c([N+](=O)[O-])c1C=O,107%
7,CCOC(=O)Nc1ccc2c(c1)C(=O)N(CC)c1ccccc1O2,20.2%
8,Cc1ccc(C)c2c1sc1nc3n[nH]c(N)c3c(=N)n12,101%
9,c1ccc(CC(NCCNC(Cc2ccccc2)c2ccccc2)c2ccccc2)cc1 (stereo not drawn),7.83% (active)
10,Cc1ccc2nc(-c3ccc(OCC(=O)N=Nc4c(O)[nH]c5ccccc45)cc3)[nH]c2c1,74.4%
11,COc1ccc2c(=O)cc(C(Cl)(Cl)Cl)oc2c1,-31.1% (active)
12,c1ccc(OCCC[P+](c2ccccc2)(c2ccccc2)c2ccccc2)cc1,11.9%
13,COc1cc(CSc2nc3ccc(C)cc3c(=O)n2Cc2ccccc2)cc(OC)c1OC,44.4%
14,C[N+]1=C(/C=C/c2ccc(I)cc2)C(C)(C)c2ccccc21,67.1%
15,COc1ccccc1S(=O)(=O)Nc1ccc2c(c1)CN(C)C(=O)N2,54.7%
16,CCC(O)c1ccc(Br)cc1NC(=O)c1cccc(Cl)c1 (stereo not drawn),-1.69% (active)
17,CCCCn1c(=O)[nH]c(N)c(C(c2ccc(Cl)cc2)c2c(N)[nH]c(=O)n(CCCC)c2=O)c1=O,54.4%
18,COc1ccc(C(=O)/C=C/c2cc(-c3ccc4c(c3)OCO4)n[nH]2)cc1OC,58.3%
19,COc1ccc2oc(=O)cc(C(c3ccc[nH]3)c3ccc[nH]3)c2c1,13.2%
